Screens deposited in PubChem by National Center for Advancing Translational Sciences (NCATS).
Rows were chosen to be rich in hits. Some 19% of all compounds tested hit in one or more screens of this group.
HT1080-NT tox: qHTS for induction of synthetic lethality in tumor cells producing 2HG: qHTS for the HT-1080-NT fibrosarcoma cell line; HT-1080-NT fibrosarcoma viability, CellTiter-Glo ATP luminescence, 48 h; Potency, µM (series often up to 46.1 µM), without a hit: at the top dose activity, negative = less viability, actives largely listed as cytotoxic; actives 1.6% (n = 360,000); AID 686970, 2013;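 note: NT is the 2HG producing partner of a matched IDH1 knockdown line; 0% = DMSO-treated cells and -100% = media-only wells without cells; nearly all actives have a fitted effect of over 55% in size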
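HT-1080-NT; 750 cells/well; 5% FBS RPMI; 48 h compound, 37 degrees C; CellTiter-Glo luminescence; curve fitting and curve-class assignment.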
HT1080 IDH1KD tx: qHTS for induction of synthetic lethality in tumor cells producing 2HG: qHTS for the HT-1080-IDH1KD cell line. HT-1080 IDH1 knockdown viability, ATP luminescence, 48 h. Potency, µM (series often up to 46.1 µM), for inactives: at the top dose activity, negative = toxicity, actives largely listed as cytotoxic. actives 2% (n = 360,000). AID 686971, 2013;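 note: 0% = DMSO wells and -100% = cell-free medium wells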
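In this qHTS, HT-1080 cells depleted of IDH1 are exposed for 48 h at 37 °C to compound titrations. Toxicity is scored from CellTiter-Glo luminescence, with DMSO as full viability and medium alone as none.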
KB-V1 cytotox: qHTS assay for MDR1-selective chemotherapeutics: Primary screen using the drug-selected MDR subline cells KB-V1. KB-V1 MDR cells viability, CellTiter-Glo, 72 h. actives 3.4% (n = 400,000). Potency, µM (top dose mostly 46.1 µM), hits mostly cytotoxic. AID 1347076, 2019; note: nearly all actives have a fitted effect of over 60% in size
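Potencies derive from concentration-effect curves fitted to normalized luminescence (CellTiter-Glo) of KB-V1 cells treated for 72 h at 37 degrees C in phenol-red-free DMEM containing 10% FBS.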
KB-3-1 tox: qHTS assay for MDR1-selective chemotherapeutics: Primary screen using the parental adenocarcinoma cell KB-3-1; Potency, µM (top dose mostly 46.1 µM), usual class: cytotoxic; KB-3-1 viability, CellTiter-Glo ATP luminescence, 72 h; actives 1.4% (n = 400,000); note: nearly all actives have a fitted effect of over 60% in size
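72 h, 37 °C compound treatment of KB-3-1 parental cells; CellTiter-Glo added, 10 min, luminescence read. Data corrected against DMSO-only plates and normalized before curve fitting.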
TDP1 cell noCPT: qHTS for Inhibitors of human tyrosyl-DNA phosphodiesterase 1 (TDP1): qHTS in cells in absence of CPT; DT40 Tdp1-/- hTDP1 cells, no CPT, ATP luminescence, 48 h; Potency, µM (highest dose often 46.2 µM), for the others: top-dose activity change, negative = growth inhibition, hits mostly inhibitors; actives 15% (n = 420,000); AID 686978, 2013; note: nearly all actives have a fitted effect of over 55% in size
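Chicken DT40 Tdp1-/- cells complemented with human TDP1, screened without camptothecin (DMSO vehicle only), 400 cells/well. Compounds pin-transferred, cells incubated at 37 °C for at least 48 hr. Growth read as ATP-dependent luminescence (CellTiter-Glo, 30 min at RT).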
TDP1 cell CPT: qHTS for Inhibitors of human tyrosyl-DNA phosphodiesterase 1 (TDP1): qHTS in cells in presence of CPT; actives 12% (n = 420,000); Potency, µM (doses to about 46.2 µM), for inactives: at the highest dose activity change, negative = growth inhibition, most hits filed as inhibitors; chicken DT40 Tdp1-/-;hTDP1 cells + 20 nM CPT, ATP luminescence, 48 h; AID 686979, 2013; note: nearly all actives have a fitted effect of over 55% in size
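Cell growth measured by CellTiter-Glo luminescence after a minimum 48 h, 37 C compound exposure with 20 nM CPT in Tdp1-knockout DT40 cells stably expressing hTDP1, seeded 400/well; qHTS titration format.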
An asterisk follows results filed as active; i = inactive; u = inconclusive; x = no result shown; ! = not active in a repeat; [ ] = another dose, or the depositor's remark. Calls come from the whole dose curve; as a rule, active = well fitted curve in the direction sought with a large enough effect; inconclusive = small, poorly fitted or top-dose-only effect, or another doubt; inactive = no such curve, though single readings can be large; an effect the other way counts as inactive or inconclusive. Unless noted, % is set by controls: 0 for no effect and ±100 for the full control effect; potency is the fitted concentration of half-maximal effect.

SMILES | HT1080-NT tox | HT1080 IDH1KD tx | KB-V1 cytotox | KB-3-1 tox | TDP1 cell noCPT | TDP1 cell CPT
Cc1nonc1OCC(C)(COc1nonc1C)NC(=O)c1ccc(Cl)cc1 | u | -28.0% | 4.11µM* | u | 5.6% | u
CCOC(=O)c1ccc(N=c2sc(C(=O)OC)cc(=O)n2C2CC2)cc1 | 13.2% | 16.1% | i | i | 3.2% | -10.2%
COc1ccc(NC(=O)c2oc3ccccc3c2NC(=O)c2ccco2)c(OC)c1 | u | 6.0% | i | i | u | 6.31µM*
O=C(O)CSc1nnc(-c2cccs2)n1-c1ccc(Cl)cc1 | 15.5% | 18.6% | i | i | 29.1µM* | u
CCCCNC(=O)CSc1nc(COc2ccccc2)nc2ccccc12 | -6.1% | -0.7% | i | i | u | -12.3%
CN1c2ccc(Cl)cc2-c2nc(SCC(=O)NCc3ccc(F)cc3)ncc2S1(=O)=O | x | x | i | i | -9.8% | -17.9%
CC1CCCN(CCCNC(=O)c2ccc3c(c2)N(Cc2cccc(Cl)c2)C(=O)c2ccccc2S3(=O)=O)C1 (stereo unspecified) | x | x | x | x | 5.8µM* | 6.51µM*
O=C(CCC(=O)OCC(=O)c1ccc([N+](=O)[O-])cc1)Nc1ccccc1Cl | -13.7% | 1.7% | i | i | u | 18.4µM*
CCOc1ccc2[nH]c3c(NCCO)ncnc3c2c1 | -10.2% | -6.2% | u | i | 0.8% | -13.9%
O=C(CCc1nnc2ccc(NCc3ccco3)nn12)Nc1cccc(F)c1 | -7.1% | -19.7% | i | i | 4.2% | -14.3%
CN(C)c1ccc(CNc2ccc3c(c2)ncn3C)cc1 | -8.1% | u | i | i | 23.1µM* | 14.6µM*
COc1ccc(-c2noc(CCC(=O)Nc3cccc(C)c3C)n2)cc1OC | x | x | i | i | u | u
COc1cc(/C=N/NC(N)=S)cc(Br)c1OCc1ccccc1F | -9.9% | -19.4% | 18.4µM* | i | 6.51µM* | 6.51µM*
CCn1cc2nc(SCc3cccc(C(F)(F)F)c3)n(Cc3ccc(Cl)cc3)c(=O)c2n1 | x | x | u | u | 8.2µM* | 14.6µM*
O=C(CCc1nnc2n(Cc3ccc(Cl)cc3)c(=O)c3ccccc3n12)N1CCN(c2ccccn2)CC1 | 17.0% | -0.2% | i | i | 20.6µM* | 20.6µM*
CC(=O)c1c(C)oc2ccc(N(C(=O)c3ccncc3)S(=O)(=O)c3ccc(F)cc3C)cc12 | x | x | i | u | 7.31µM* | 10.3µM*
CO[C@H]1CN(C)C(=O)c2ccc(NC(=O)C3CCC3)cc2OC[C@H](C)N(CC2CCCCC2)C[C@@H]1C | u | u | u | u | 20.6µM* | u
CSc1nnnn1-c1ccc(C(=O)OCC(=O)N2CCOCC2)cc1 | 1.5% | -1.2% | i | i | 0.1% | -7.7%
COc1cc(-c2noc(CCCC(=O)NCc3ccccc3)n2)cc(OC)c1OC | -20.2% | u | 6.51µM* | i | u | -28.9%
CCC(=O)c1cn(CC(=O)Nc2c(C)cccc2C)c2ccccc12 | -6.7% | -8.1% | i | i | -7.8% | -15.4%
COc1ccc(Nc2cc(C)c3cc(NC(=O)Cc4ccc(Cl)cc4)ccc3n2)cc1 | x | x | i | i | u | u
COc1ccc(CNC(=O)CN(Cc2ccccc2)S(=O)(=O)c2ccc(Cl)cc2)cc1 | -1.3%[9.24 µM] | -26.4% | u | i | 18.4µM* | u
C[C@H]1CN([C@@H](C)CO)S(=O)(=O)c2ccc(C#Cc3ccccn3)cc2O[C@H]1CN(C)Cc1ccc(F)cc1 | 17.5% | 9.7% | i | i | u | u
CNC(=O)C1(C)CCN1C(=O)c1ccccc1CCc1ccccc1 (stereo unspecified) | -4.0% | 5.3% | i | i | -9.9% | -25.7%
Fc1cccc(CCN2CCNC[C@@H]2c2ccccc2)c1 | -11.2% | -4.0% | u | i | u | u
SMILES | HT1080-NT tox | HT1080 IDH1KD tx | KB-V1 cytotox | KB-3-1 tox | TDP1 cell noCPT | TDP1 cell CPT
COc1ccc(-c2csc(NC(=O)C3=NN(c4ccccc4)C(=O)CC3)n2)cc1 | -2.0% | -15.9% | u | u | 16.4µM* | 14.6µM*
O=C(Nc1cccc(Cl)c1)NC1(C(=O)NCc2cccs2)CCCCC1 | u | -11.9%[9.24 µM] | i | i | 25.9µM* | 20.6µM*
Cc1cc(NC(=O)COc2ccccc2C)ccc1NC(=O)c1cccs1 | -12.2% | -4.3% | u | i | 11.6µM* | -60.5%
CC(=O)Nc1ccc(N(C(=O)CNC(=O)c2ccco2)C(C(=O)NCc2ccco2)c2ccccc2F)cc1 (stereo unspecified) | 2.6% | 0.6% | i | i | -7.2% | 6.2%
O=C(CN1C(=O)NC2(CCCCCC2)C1=O)Nc1ccccc1[N+](=O)[O-] | -2.2% | 4.3% | i | i | -16.7% | -26.3%
CCOC(=O)c1c(NC(=O)c2cnn3c2NC(c2cccc(OC)c2)CC3C(F)(F)F)sc2c1CCCC2 (stereo unspecified) | 6.7% | 8.4% | i | i | -24.5% | -6.5%
COc1ccc(S(=O)(=O)N2CCN(Cc3nc4ccc(C)cc4o3)CC2)cc1OC | x | x | i | i | -19.8% | u
CCCCCCn1c(CN2CCN(Cc3ccccc3)CC2)nc2c1c(=O)n(C)c(=O)n2C | 0.1% | 0.4% | 18.4µM* | u | u | u
CCOC(=O)C(C#N)(Cc1ccc2ccccc2n1)Cc1ccc2ccccc2n1 | -9.0% | -12.2% | i | i | u | u
O=C(NCCCN1CCCCCC1)c1ccc2c(c1)sc1nc(-c3ccccc3)cn12 | x | x | x | x | 3.66µM* | 6.51µM*
Cc1ccc(-c2noc(CN(C)C(=O)Nc3ccc(F)cc3)n2)cc1 | -0.8% | -8.7% | u | i | -21.4% | 10.2%
Cc1c(C)n(Cc2ccccc2)c2ccc(C(=O)N3CCN(c4ccccc4)CC3)cc12 | x | x | i | i | u | u
CN(C)/N=C/c1ccc(Sc2ccc([N+](=O)[O-])cc2[N+](=O)[O-])o1 | 7.6% | u | i | i | 23.1µM* | u
